Assay results as given in PubChem BioAssay (NCATS).
“And” between values parts separate entries of the source, which are not always exact repeats. Equal entries are not always repeated. Inconclusive results are not listed. The source made the active and inactive calls. Unless noted, calls come from the whole dose curve; as a rule, active = well fitted curve in the direction sought with a large enough effect; inconclusive = small, poorly fitted or top-dose-only effect, or another doubt; inactive = no such curve, though single readings can be large; an effect the other way counts as inactive or inconclusive.

Experiments:
[1] = Cell Viability - BJ (AID 421; calls by dose curve;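 note: potency is the fitted concentration of half-maximal effect; cells exposed to compound for 40 hours at 37 °C before readout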); conditions: BJ fibroblast viability, qHTS
How it was run: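 Normal human BJ foreskin fibroblasts, 1500/well in complete medium, treated 40 hr at 37 °C. Cellular ATP by CellTiter-Glo luminescence; normalized to DMSO and 100 uM tamoxifen, AC50 from Hill fit.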

[2] = Cell Viability - Jurkat (AID 426;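 active = dose-dependent loss of cell ATP signal giving a full or clear fitted curve, ranked by lower potency value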; note: potency is the fitted concentration of half-maximal effect); conditions: qHTS
How it was run: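 Luminescent ATP read-out (CellTiter-Glo, 20 min at room temperature) after 40 hr compound exposure at 37 °C of Jurkat E6-1 cells, 5000/well. Decreased ATP taken as cytotoxicity; AC50 from standard Hill equation.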

[3] = Cell Viability - Hek293 (AID 427;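 active = compounds whose dose-response curve shows a full or clear partial loss of cell viability, called from curve shape rather than a numeric limit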;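 note: potency is the fitted concentration of half-maximal effect; cells exposed to compound for 40 hours at 37 °C before reading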); conditions: qHTS
How it was run: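 HEK293 cells in complete medium were exposed to compound for 40 hr at 37 °C, then cellular ATP was read by CellTiter-Glo luminescence. Data were normalized to DMSO (basal) and 100 uM tamoxifen (100% inhibition), and AC50 came from Hill fits.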

[4] = Cell Viability - HepG2 (AID 433; calls by dose curve;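 note: potency is the fitted concentration of half-maximal effect; potency for ATP loss meaning cytotoxicity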); conditions: qHTS
How it was run: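 Cytotoxicity read as ATP loss (CellTiter-Glo luminescence) after 40 hr compound exposure of HepG2, 1500 cells/well, 37 °C. AC50 by Hill equation; 0% set by DMSO, 100% inhibition by 100 uM tamoxifen.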

[5] = Cell Viability - MRC5 (AID 434; calls by dose curve;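 note: potency is the fitted concentration of half-maximal effect; potency reflects cytotoxicity seen as loss of intracellular ATP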); conditions: MRC5 lung fibroblast viability, qHTS
How it was run: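 Decrease in intracellular ATP, quantified by luciferase light output, reflects compound toxicity toward MRC5 cells exposed for 40 hr in complete culture medium. Concentration-response curves, scaled between DMSO and 100 uM tamoxifen, gave AC50 values.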

[6] = Cell Viability - SK-N-SH (AID 435; calls by dose curve; note: potency is the fitted concentration of half-maximal effect); conditions: SK-N-SH neuroblastoma cell viability qHTS
How it was run: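 qHTS cytotoxicity: CellTiter-Glo ATP luminescence after 40 h compound exposure of human neuroblastoma SK-N-SH cells at 37 °C. AC50 derived by Hill-equation fitting, with DMSO as basal and 100 uM tamoxifen as full inhibition.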

[7] = Cellular Toxicity (caspase-3) HepG2 (AID 654); conditions: HepG2 caspase-3 activation, luminescence, 0% = DMSO only, 100% = tamoxifen; series mostly up to 92.2 µM;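 note: cells exposed to compound for 16 hours before reading; 0% = DMSO alone and 100% = caspase signal from 100 µM tamoxifen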
How it was run: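 Luminescent Caspase-Glo 3/7 readout after 16 hr compound exposure of human hepatocellular carcinoma HepG2 cells at 37 °C; qHTS concentration-response, normalized DMSO = 0%, 100 uM tamoxifen = 100%; AC50 by standard Hill equation.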

[8] = Cellular Toxicity (caspase-3) BJ (AID 658); conditions: BJ fibroblasts, luminescence, normalized: DMSO 0%, staurosporine 100%; series mostly up to 91.7 µM
How it was run: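 Plated BJ cells (1000/well) rested 5 hr, received compound for 16 hr at 37 °C, then Caspase-Glo 3/7 reagent for 1 hr at room temperature before luminescence reading.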

[9] = Cellular Toxicity (caspase-3) MRC-5 (AID 659); conditions: MRC-5 cells, luminescence, normalized: DMSO 0%, 10 µM staurosporine 100%; series mostly up to 91.7 µM
How it was run: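 Apoptosis readout in MRC-5 cells: luciferase light generated after caspase 3/7 cleaves a peptide-aminoluciferin substrate, measured post 16 hr compound incubation at 37 °C.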

[10] = Cellular Toxicity (caspase-3) Hek293 (AID 664); conditions: HEK293 caspase-3 activation, DMSO = 0%, 100 µM tamoxifen = 100%; at 92.2 µM (top of the series);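 note: cells exposed to compound for 16 h at 37 °C before readout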
How it was run: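 Luminescent Caspase-Glo 3/7 readout (aminoluciferin release) in HEK293 cells after 16 h compound treatment, 37 °C. Normalization: DMSO = basal, 100 uM tamoxifen = 100% stimulation. Concentration-response fitted with standard Hill equation for AC50.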

[11] = Cellular Toxicity (caspase-3) N2a (AID 665); conditions: N2a cells, luminescence, normalized: DMSO 0%, 10 µM staurosporine 100%; series mostly up to 92.2 µM;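 note: compound exposure lasted 16 h at 37 °C before readout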
How it was run: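 Luminescent Caspase-Glo 3/7 readout in N2a mouse neuroblastoma cells after 16 h compound exposure at 37 °C. Signal scaled to DMSO (basal) and 10 uM staurosporine (100%). Concentration-response fitted with Hill equation for AC50.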

[12] = Cellular Toxicity (caspase-3) NIH 3T3 (AID 666); conditions: NIH 3T3 caspase-3 activation, apoptosis/toxicity; series mostly up to 92.2 µM;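 note: 0% = DMSO basal and 100% = 100 µM tamoxifen stimulation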
How it was run: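 NIH 3T3, 1000 cells/well, 5 hr settle then 16 hr compound at 37°C; Caspase-Glo 3/7, 20 min RT, luminescence. DMSO = basal, 100 uM tamoxifen = 100%. Hill-equation AC50, qHTS.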

[13] = MultiTox-Fluor Cytotoxicity Assay - LYMP1-001 - Dead Cells (AID 946); conditions: LYMP1-001 lymphoblastoid cells, dead-cell protease fluorescence; series mostly up to 92.2 µM;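 note: 0% = DMSO and 100% = tetraoctylammonium bromide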
How it was run: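 LYMP1-001 lymphoblastoid cells (2500/well) treated 16 h at 37 C. Dead-cell protease cleavage of bis-AAF-R110 read at Ex/Em 485/520. Normalized to DMSO and 15 uM tetraoctylammonium bromide; AC50 from Hill fits.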

[14] = MultiTox-Fluor Cytotoxicity Assay - LYMP1-002 - Live Cells (AID 955); conditions: LYMP1-002 lymphoblastoid live-cell protease fluorescence viability; series mostly up to 46.1 µM; note: % is set by controls: 0 for no effect and ±100 for the full control effect
How it was run: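 LYMP1-002 lymphoblastoid cells; 2500 cells/well; 16 hr compound exposure, 37 C; MultiTox-Fluor reagent 60 min RT; live-cell fluorescence Ex/Em=405/510; qHTS concentration-response, Hill-equation AC50; tetraoctylammonium bromide positive control.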

[15] = MultiTox-Fluor Cytotoxicity Assay - LYMP1-003 - Dead Cells (AID 961); conditions: LYMP1-003 lymphoblastoid cells, dead-cell protease fluorescence; series mostly up to 92.2 µM;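 note: 0% = DMSO and 100% = tetraoctylammonium bromide; nearly all actives have a fitted effect of over 70% in size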
How it was run: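 LYMP1-003 human lymphoblastoid cells (2500/well) exposed to compound 16 h at 37 C in complete medium; dead-cell protease read with bis-AAF-R110 fluorescence (Ex/Em 485/520) after 60 min at room temperature. Normalized to DMSO and 15 uM tetraoctylammonium bromide; AC50 from Hill fit.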

[16] = Cell Viability - LYMP2-008 (AID 980); conditions: LYMP2-008 lymphoblastoid cell viability, qHTS; series mostly up to 92.2 µM; note: % is set by controls: 0 for no effect and ±100 for the full control effect; nearly all actives have a fitted effect of over 60% in size
How it was run: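 Luminescent ATP read-out (CellTiter-Glo, 30 min RT) after 24 hr compound exposure at 37 C of human lymphoblastoid cells in complete medium. Decrease in ATP taken as cytotoxicity; AC50 derived by standard Hill fit of qHTS concentration-response data.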

[17] = Cell Viability - LYMP1-002 - Assay at 24 hr (AID 993); conditions: LYMP1-002 lymphoblastoid cells viability; series mostly up to 92.2 µM; note: % is set by controls: 0 for no effect and ±100 for the full control effect
How it was run: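 CellTiter-Glo luminescence (intracellular ATP) after 24 h compound exposure, 37 C, in LYMP1-002 human lymphoblastoid cells; decreased ATP taken as cytotoxicity. AC50 from standard Hill fit of concentration-response curves.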

[18] = qHTS Assay for Identification of Small Molecule Inducers of Hypoxia Response (AID 2120; active = well fitted curve in the direction sought with a large enough effect in the signal ratio, with a control signal flat, not every such curve was filed as active; the % refers to the signal ratio; note: 0% is about no effect); conditions: hypoxia response reporter cells, beta-lactamase ratio readout; series mostly up to 104 µM
How it was run: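 Read-out: CCF4 FRET emission ratio 460nm/530nm (excitation 405nm), converted to %Activity, with AC50 fitted across a compound titration. ME-180 cells carried an HRE-driven beta-lactamase reporter; compound exposure 17 h, 37 degrees C.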

[19] = target: Peroxisome proliferator-activated receptor alpha (Homo sapiens) (UniProt Q07869); experiment: qHTS assay for small molecule agonists of the peroxisome proliferator-activated receptor alpha (PPARalpha) signaling pathway (AID 651778); conditions: PathHunter PPARalpha complementation, chemiluminescence, 6 h; active compounds read high; note: % of control where 0% means no effect
Chain of Peroxisome proliferator-activated receptor alpha (Homo sapiens) (Q07869 whole entry, looked up): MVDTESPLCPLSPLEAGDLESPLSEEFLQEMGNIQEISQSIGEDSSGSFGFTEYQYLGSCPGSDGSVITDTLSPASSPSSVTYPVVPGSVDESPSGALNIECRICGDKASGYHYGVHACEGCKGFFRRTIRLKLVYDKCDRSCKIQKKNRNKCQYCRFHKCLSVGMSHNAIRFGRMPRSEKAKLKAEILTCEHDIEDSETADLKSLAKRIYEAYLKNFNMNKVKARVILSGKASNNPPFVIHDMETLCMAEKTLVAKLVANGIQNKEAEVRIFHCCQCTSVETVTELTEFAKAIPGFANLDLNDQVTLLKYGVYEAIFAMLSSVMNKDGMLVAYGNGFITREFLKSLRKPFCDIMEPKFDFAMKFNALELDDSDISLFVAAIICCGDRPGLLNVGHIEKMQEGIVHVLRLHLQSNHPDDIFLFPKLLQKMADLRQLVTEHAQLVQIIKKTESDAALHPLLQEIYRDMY
How it was run: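 Cells plated at 2,000/well and held overnight at 37 C, 5% CO2, then compound added by pin tool for 6 hr; after PathHunter detection reagent and 60 min at room temperature, chemiluminescence from enzyme complementation was read.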

[20] = qHTS assay for cell viability of the p53RE-bla HCT-116 cell line (AID 743292); conditions: p53RE-bla HCT-116 viability, ATP luminescence, 16 h; series mostly up to 95 µM; note: % is set by controls: 0 for no effect and ±100 for the full control effect; nearly all actives have a fitted effect of over 55% in size
How it was run: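 Quantitative high-throughput format: compounds in DMSO were pinned onto p53RE-bla HCT-116 cells (4,000/well) and incubated 16 h at 37 C. Total intracellular ATP, read by CellTiter-Glo luminescence, reflects viable cell number.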

Clc1cc(Cl)c(Cl)c(Cl)c1
inactive: Potency [1] > 92 µM | Potency [2] > 92 µM | Potency [3] > 92 µM | Potency [4] > 92 µM | Potency [5] > 92 µM | Potency [6] > 92 µM | outcome [7] | outcome [8] | outcome [9] | caspase-3 activation [10] -0.644% | outcome [11] | Potency [12] | outcome [13] | outcome [14] | Potency [15] | Potency [16] | Potency [17] | Potency [18] | max response [19] -0.217% | Potency [20]

c1ccc(C2CO2)cc1 (stereo not given)
inactive: Potency [1] > 92 µM | Potency [2] > 92 µM | Potency [3] > 92 µM | Potency [4] > 92 µM | Potency [5] > 92 µM | Potency [6] > 92 µM | outcome [7] | outcome [8] | outcome [9] | caspase-3 activation [10] -0.153% | outcome [11] | Potency [12] | outcome [13] | outcome [14] | Potency [15] | Potency [16] | Potency [17] | Potency [18] | max response [19] 0.189% | Potency [20]

Nc1ccc(-c2ccccc2)cc1
inactive: Potency [1] > 92 µM | Potency [2] > 92 µM | Potency [3] > 92 µM | Potency [4] > 92 µM | Potency [5] > 92 µM | Potency [6] > 92 µM | outcome [7] | outcome [8] | outcome [9] | caspase-3 activation [10] 1.62% | outcome [11] | Potency [12] | outcome [13] | outcome [14] | Potency [15] | Potency [16] | Potency [17] | Potency [18] | max response [19] -0.418% | Potency [20]

O=C(O)c1cccc(Cl)c1
inactive: Potency [1] > 92 µM | Potency [2] > 92 µM | Potency [3] > 92 µM | Potency [4] > 92 µM | Potency [5] > 92 µM | Potency [6] > 92 µM | outcome [7] | outcome [8] | outcome [9] | caspase-3 activation [10] -0.358% | outcome [11] | Potency [12] | outcome [13] | outcome [14] | Potency [15] | Potency [16] | Potency [17] | Potency [18] | max response [19] -1.81% | Potency [20]

Nc1ccc(Cl)c(Cl)c1
inactive: Potency [1] > 92 µM | Potency [2] > 92 µM | Potency [3] > 92 µM | Potency [4] > 92 µM | Potency [5] > 92 µM | Potency [6] > 92 µM | outcome [7] | outcome [8] | outcome [9] | caspase-3 activation [10] 0.307% | outcome [11] | Potency [12] | outcome [13] | outcome [14] | Potency [15] | Potency [16] | Potency [17] | Potency [18] | max response [19] -1.3% | Potency [20]

C=CC(=O)OCC(C)C
inactive: Potency [1] > 92 µM | Potency [2] > 92 µM | Potency [3] > 92 µM | Potency [4] > 92 µM | Potency [5] > 92 µM | Potency [6] > 92 µM | outcome [7] | outcome [8] | outcome [9] | caspase-3 activation [10] -0.317% | outcome [11] | Potency [12] | outcome [13] | outcome [14] | Potency [15] | Potency [16] | Potency [17] | Potency [18] | max response [19] 3.76% | Potency [20]

Oc1c(Cl)cccc1Cl
inactive: Potency [1] > 92 µM | Potency [2] > 92 µM | Potency [3] > 92 µM | Potency [4] > 92 µM | Potency [5] > 92 µM | Potency [6] > 92 µM | outcome [7] | outcome [8] | outcome [9] | caspase-3 activation [10] 1.84% | outcome [11] | Potency [12] | outcome [13] | outcome [14] | Potency [15] | Potency [16] | Potency [17] | Potency [18] | max response [19] -1.21% | Potency [20]

CCC/C=N/O
inactive: Potency [1] > 92 µM | Potency [2] > 92 µM | Potency [3] > 92 µM | Potency [4] > 92 µM | Potency [5] > 92 µM | Potency [6] > 92 µM | outcome [7] | outcome [8] | outcome [9] | caspase-3 activation [10] -0.0645% | outcome [11] | Potency [12] | outcome [13] | outcome [14] | Potency [15] | Potency [16] | Potency [17] | Potency [18] | max response [19] -3.79% | Potency [20]

FC(Cl)(Cl)Cl
inactive: Potency [1] > 92 µM | Potency [2] > 92 µM | Potency [3] > 92 µM | Potency [4] > 92 µM | Potency [5] > 92 µM | Potency [6] > 92 µM | outcome [7] | outcome [8] | outcome [9] | caspase-3 activation [10] -1.27% | outcome [11] | Potency [12] | outcome [13] | outcome [14] | Potency [15] | Potency [16] | Potency [17] | Potency [18] | max response [19] -4.74% | Potency [20]

S=C1NCCN1
inactive: Potency [1] > 92 µM | Potency [2] > 92 µM | Potency [3] > 92 µM | Potency [4] > 92 µM | Potency [5] > 92 µM | Potency [6] > 92 µM | outcome [7] | outcome [8] | outcome [9] | caspase-3 activation [10] -0.864% | outcome [11] | Potency [12] | outcome [13] | outcome [14] | Potency [15] | Potency [16] | Potency [17] | Potency [18] | max response [19] -2.28% and 8.96% | Potency [20]

CCOC(=O)CBr
inactive: Potency [1] > 92 µM | Potency [2] > 92 µM | Potency [3] > 92 µM | Potency [4] > 92 µM | Potency [5] > 92 µM | Potency [6] > 92 µM | outcome [7] | outcome [8] | outcome [9] | caspase-3 activation [10] 1.06% | outcome [11] | Potency [12] | outcome [13] | outcome [14] | Potency [15] | Potency [16] | Potency [17] | Potency [18] | max response [19] -2.92% | Potency [20]
